Records with an inconclusive call do not appear. The source made the active and inactive calls. Calls follow the shape of the full dose curve.
molecular target: Atrial natriuretic peptide receptor 1 (Homo sapiens) (UniProt P16066); assay: Natriuretic polypeptide receptor (hNpr1) antagonism - Pilot screen (AID 1347049); conditions: hNpr1 cells, antagonist mode cGMP read-out; series mostly up to 57.5 µM; activity change, negative = inhibition: at the top concentration
Experimental: In order to identify small molecular compounds that inhibit the hNpr1 receptor we developed a high-throughput assay to measure inhibition of the guanylate cyclase activity of the receptor. cGMP production was measured using a circular permutated Firefly luciferase (FLuc) enzyme functionally linked to the cGMP binding domain of human phosphodiesterase 5 (GloSensor technology pGS-40F, (Fan, F. et al. 2008). The cGMP-sensor was expressed in human embryonic kidney 293 (HEK-293) cells and FLuc activity was measured after stimulation with hNrp agonist peptide. hNrp agonists activates the receptor's associated guanylyl cyclase (GC) domain producing cGMP which then binds to the GloSensor resulting in FLuc activation, the enzymatic activity of which can be measured as bioluminescence with addition of luciferin substrate.
F. Fan, B. F. Binkowski, B. L. Butler, P. F. Stecha, M. K. Lewis, K. V. Wood, Novel genetically encoded biosensors using firefly luciferase. ACS Chem Biol 3, 346-351 (2008).
This assay was initially piloted by testing with a small diversity library of compounds with known pharmacological activity.
PROTOCOL TABLES (as described by Inglese J, Shamu CE and Guy RK. 2007)
SEQUENCE No. (e.g., 1, 2, 3, etc.); […] (e.g., Cells, Incubation, Reagent, etc.); VALUE and DESCRIPTION.
1. Cells. Seed 1500 HEK293 cGMP-sensor cells expressing hNpr1 per well in 4uL into Greiner 1536-well white/solid bottom high base, tissue culture-treated plates.
2. Incubation. Incubate plated cells at 37C in 5% CO2, 95% RH overnight.
3. Reagent. Add 1uL per well GloSensor reagent from Promega (2% final concentration) or CO2 independent media vehicle control to respective columns of Greiner 1536-well plates.
4. Incubation. Incubate plated cells at room temperature for 2 h, protect from light.
5. Compounds. Library compounds and A-71915 control added at 23 nL per well, transferred by Pin Tool.
6. Incubation. Incubate plated cells for 30 min. at room temperature, protect from light.
7. Detector. GloSensor baseline pre-read luminescence measured using CCD-based camera (Viewlux).
8. Compound. Add 1uL of hNppA peptide to 0.1 nM final concentration to stimulate hNpr1 or CO2 independent media as vehicle control.
9. Incubation. Incubate treated cells at room temperature for 20 min., protect from light.
10. Detector. GloSensor post-hNppA luminescence measured using CCD-based camera (Viewlux).
NOTES (numbers refer to Sequence numbers above)
1. HEK293 cells expressing hNpr1 and GIP/pGS-40F grown to 85-95% confluence (48-72 h) in T175 culture flasks (CO2 independent media supplemented with 10% FBS, 1% Pen/Strep antibiotics and 1 ug/mL puromycin). Trypsinize and harvest cells from T175 culture flasks and filter through 40 um cell strainer. Cells counted with Invitrogen Countess (30,000,000 - 50,000,000 cells/flask). Cells diluted to a final concentration of 375 cells/uL in CO2 independent media and a Millipore multidrop used to dispense 1500 cells per well (4uL/well) into 9 x 1536-well Greiner White/Solid bottom, high base tissue-culture treated (TC) plates and one Aurora 1536-well Black/Clear bottom, low base, TC plate (for visual inspection of cell health throughout the duration of the assay).
2. Cells incubated overnight at ambient temperature, 24 h. at 37C in 95% RH incubator protected from light, covered with metal lid with gas-exchange holes.
3. Prepare GloSensor Reagent (Promega): Reconstitute GloSensor luciferase substrate by adding 8.2mL Hepes buffer to 250mg substrate, mix well, protect from light and stored at -80C. Prepare a fresh 12% GloSensor solution in CO2 independent supplemented plating media (see above). Mix well and store at ambient temperature, protected from light. 1uL 12% GloSensor Luciferase Reagent added (2% final concentration) to respective columns of 9 x 1536-well Greiner plate with BioRaptr, 1uL CO2 independent plating media added to respective columns as vehicle control with BioRaptr.
4. […]
% is scaled to controls: 0 for no effect and ±100 for the full control effect.

Sequence of Atrial natriuretic peptide receptor 1 (Homo sapiens) (P16066 whole entry, looked up, the tested form may be a part): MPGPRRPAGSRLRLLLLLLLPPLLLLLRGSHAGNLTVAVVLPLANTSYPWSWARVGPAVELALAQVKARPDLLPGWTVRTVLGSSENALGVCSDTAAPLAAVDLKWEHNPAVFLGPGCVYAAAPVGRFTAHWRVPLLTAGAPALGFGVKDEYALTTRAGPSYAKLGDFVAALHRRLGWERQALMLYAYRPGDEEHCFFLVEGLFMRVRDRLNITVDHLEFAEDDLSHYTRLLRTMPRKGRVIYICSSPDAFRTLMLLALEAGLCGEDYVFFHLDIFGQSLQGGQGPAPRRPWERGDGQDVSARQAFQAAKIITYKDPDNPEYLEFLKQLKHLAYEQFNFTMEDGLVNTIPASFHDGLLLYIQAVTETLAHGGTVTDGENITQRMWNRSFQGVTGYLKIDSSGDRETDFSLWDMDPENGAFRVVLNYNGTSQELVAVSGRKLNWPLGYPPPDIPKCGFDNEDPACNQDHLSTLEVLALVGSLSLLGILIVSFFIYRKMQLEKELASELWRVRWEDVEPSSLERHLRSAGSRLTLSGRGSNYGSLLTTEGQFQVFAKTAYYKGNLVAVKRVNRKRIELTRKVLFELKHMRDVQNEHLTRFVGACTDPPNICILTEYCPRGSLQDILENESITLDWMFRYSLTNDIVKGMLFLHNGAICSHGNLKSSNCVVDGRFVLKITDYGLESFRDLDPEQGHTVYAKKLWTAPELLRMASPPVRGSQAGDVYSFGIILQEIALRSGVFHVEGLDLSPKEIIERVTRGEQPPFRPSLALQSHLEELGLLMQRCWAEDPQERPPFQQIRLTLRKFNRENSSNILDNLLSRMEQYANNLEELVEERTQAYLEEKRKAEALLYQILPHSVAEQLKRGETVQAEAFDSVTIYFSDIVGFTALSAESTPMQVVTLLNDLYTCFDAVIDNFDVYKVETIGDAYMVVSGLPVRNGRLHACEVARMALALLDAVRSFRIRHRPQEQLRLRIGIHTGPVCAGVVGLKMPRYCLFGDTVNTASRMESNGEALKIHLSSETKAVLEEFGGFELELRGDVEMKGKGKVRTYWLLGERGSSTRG

SMILES	activity change, negative = inhibition	outcome
CN(C)CC[C@@H](c1ccc(Cl)cc1)c1ccccn1	-3.16% (inactive)	–
CN(C)CCC=C1c2ccccc2CCc2ccccc21	2.37% (inactive)	–
CC1=C(CC(=O)O)c2cc(F)ccc2/C1=C\c1ccc(S(C)=O)cc1 (stereo not given)	-6.03% (inactive)	–
CC(C)(C)c1onc(OCP(=O)(O)O)c1CC(N)C(=O)O (stereo not given)	–	inactive
OCc1cc(C(O)CNCCCCCCOCCCCc2ccccc2)ccc1O (stereo not given)	0.879% (inactive)	–
CN(C)CCCN1c2ccccc2CCc2ccccc21	-11.4% (inactive)	–
COc1ccc(Cl)cc1C(=O)NCCc1ccc(S(=O)(=O)NC(=O)NC2CCCCC2)cc1	-1.24% (inactive)	–
CC1=C(CC(=O)O)c2cc(F)ccc2/C1=C\c1ccc(S(C)(=O)=O)cc1	-11.9% (inactive)	–
C=Cc1c(C)c2cc3[nH]c(cc4nc(cc5nc(cc1[nH]2)C(C)=C5CCC(=O)O)C(CCC(=O)O)=C4C)c(C)c3C=C	6.45% (inactive)	–
N=c1c[n+](N2CCOCC2)[n-]o1	-1.21% (inactive)	–
CCN(CC)CCCC(C)Nc1c2ccc(Cl)cc2nc2ccc(OC)cc12 (stereo not given)	0.295% (inactive)	–
NC(N)=NCCC[C@H](N)C(=O)O	18.9% (inactive)	–
CCN(CC)CCOC(=O)C1(C2CCCCC2)CCCCC1	-5.03% (inactive)	–
Nc1ncnc2c1ncn2[C@@H]1O[C@H](CO)[C@@H](O)[C@H]1O	13.8% (inactive)	–
CNCCCC1c2ccccc2C=Cc2ccccc21	-0.0211% (inactive)	–
CC(CN1c2ccccc2Sc2ccccc21)N(C)C (stereo not given)	-1.93% (inactive)	–
CCN(CC)C(C)CN1c2ccccc2Sc2ccccc21 (stereo not given)	1.5% (inactive)	–
CC(C)(C)[C@]1(O)CCN2C[C@H]3c4ccccc4CCc4cccc(c43)[C@@H]2C1	0.587% (inactive)	–
COC(=O)C1=C(C)NC(C)=C(C(=O)OC)C1c1ccccc1[N+](=O)[O-]	-5% (inactive)	–
CCCCCCCCCCCCCCCC(=O)NCCO	8.98% (inactive)	–

SMILES	activity change, negative = inhibition	outcome
C[C@]12CC[C@@H]3c4ccc(O)cc4CC[C@H]3[C@@H]1CCC2=O	-2.45% (inactive)	–
OCCN1CCN(CCCN2c3ccccc3Sc3ccc(Cl)cc32)CC1	-16.3% (inactive)	–
CN(C)CCOC(C)(c1ccccc1)c1ccccn1 (stereo not given)	-0.38% (inactive)	–
CSc1ccc2c(c1)C(N1CCN(C)CC1)Cc1ccccc1S2 (stereo not given)	-18.3% (inactive)	–
C[C@](N)(Cc1ccc(O)cc1)C(=O)O	4.44% (inactive)	–
C#CCN(C)Cc1ccccc1	5.96% (inactive)	–
C[C@]12C[C@H](O)[C@H]3[C@@H](CCC4=CC(=O)CC[C@@]43C)[C@@H]1CC[C@@H]2C(=O)CO	7.27% (inactive)	–
CC(C)NC[C@H](O)c1ccc(O)c(O)c1	–	inactive
CN(C)CCCN1c2ccccc2Sc2ccc(Cl)cc21	-26.1% (inactive)	–
NC1CCN(c2cccc(Cl)n2)CC1	12.7% (inactive)	–
CC(=O)OCC(=O)[C@@]1(O)CC[C@H]2[C@@H]3CCC4=CC(=O)CC[C@]4(C)[C@H]3C(=O)C[C@@]21C	5.69% (inactive)	–
CC(CN(C)C)CN1c2ccccc2CCc2ccccc21 (stereo not given)	-24.9% (inactive)	–
COCCOC(=O)C1=C(C)NC(C)=C(C(=O)OC/C=C/c2ccccc2)C1c1cccc([N+](=O)[O-])c1 (stereo not given)	9.43% (inactive)	–
Nc1cc(=O)[nH]c(N)n1	1.44% (inactive)	–
CC(C)C(=O)c1c(C(C)C)nn2ccccc12	4.97% (inactive)	–
CCN(CC)CCNC(=O)c1cc(Cl)c(N)cc1OC	-0.995% (inactive)	–
CCCn1cnc2c1c(=O)n(CCCCC(C)=O)c(=O)n2C	6.49% (inactive)	–
CC1=C(/C=C/C(C)=C/C=C/C(C)=C/C(=O)O)C(C)(C)CCC1	1.74% (inactive)	–
CC[C@H]1CN2CCc3cc(OC)c(OC)cc3[C@@H]2C[C@@H]1C[C@H]1NCCc2cc(OC)c(OC)cc21	0.896% (inactive)	–
NC(=O)c1ncn([C@@H]2O[C@H](CO)[C@@H](O)[C@H]2O)n1	14.9% (inactive)	–

Source: PubChem BioAssay (NCATS)
